Out of some 5,500 compounds screened, about 2,000 (36%) were called active. Another 18% or so got no clear call; they are omitted. Rule as the data show it: active = normalized growth mostly below about 0.91 (no sharp cut-off); inconclusive = no clear call, values can overlap the other calls; inactive = mostly above about 0.92. Some of the results follow.
Test: chemical genetic growth profiling, strain panel (AID 1159580);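 also: tested at 20 µM; growth read once vehicle control cultures reached saturation at 30 °C; 1 = growth at the plate median or of vehicle wells; lower values mean less growth of the strain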
Conditions: growth OD

Measured: normalized growth

CC(=O)c1cc2c(cc1O)OC(C)(C)C=C2
inactive: S. cerevisiae deletion strains, locus YAL013W, strain DEP1, active compounds read low 0.991 | S. cerevisiae deletion strains, locus YBR021W, strain FUR4, active compounds read low 1.01 | S. cerevisiae deletion strains, locus YBR229C, strain ROT2, active compounds read low 0.983 | S. cerevisiae deletion strains, locus YCL029C, strain bik1, active compounds read low 0.993 | S. cerevisiae deletion strains, locus YDL035C, strain GPR1, active compounds read low 1 | S. cerevisiae deletion strains, locus YDL074C, strain BRE1, active compounds read low 0.974 | S. cerevisiae deletion strains, locus YDL101C, strain DUN1, active compounds read low 0.999 | S. cerevisiae deletion strains, locus YDL134C, strain PPH21, active compounds read low 1.01 | S. cerevisiae deletion strains, locus YDL185W, strain tfp1, active compounds read low 0.993 | S. cerevisiae deletion strains, locus YDL192W, strain arf1, active compounds read low 0.976 | S. cerevisiae deletion strains, locus YDR162C, strain NBP2, active compounds read low 1 | S. cerevisiae deletion strains, locus YDR318W, strain mcm21, active compounds read low 0.999 | S. cerevisiae deletion strains, locus YDR388W, active compounds read low 0.992 | S. cerevisiae deletion strains, locus YDR502C, strain sam2, active compounds read low 1 | S. cerevisiae deletion strains, locus YER110C, active compounds read low 0.979 | S. cerevisiae deletion strains, locus YER155C, strain BEM2, active compounds read low 0.975 | S. cerevisiae deletion strains, locus YER167W, strain BCK2, active compounds read low 0.96 | S. cerevisiae deletion strains, locus YGL078C, strain dbp3, active compounds read low 1.03 | S. cerevisiae deletion strains, locus YGL086W, strain mad1, active compounds read low 0.972 | S. cerevisiae deletion strains, locus YGL248W, strain PDE1, active compounds read low 0.997 | S. cerevisiae deletion strains, locus YGR078C, strain PAC10, active compounds read low 1.01 | S. cerevisiae deletion strains, locus YGR135W, strain pre9, active compounds read low 1.02 | S. cerevisiae deletion strains, locus YGR252W, strain gcn5, active compounds read low 1.07 | S. cerevisiae deletion strains, locus YHR079C, strain IRE1 (second series), active compounds read low 0.988 | S. cerevisiae deletion strains, locus YHR094C, strain hxt1, active compounds read low 0.983 | S. cerevisiae deletion strains, locus YHR129C, strain ARP1, active compounds read low 0.991 | S. cerevisiae deletion strains, locus YHR200W, strain rpn10, active compounds read low 0.97 | S. cerevisiae deletion strains, locus YIL066C, strain RNR3, active compounds read low 0.979 | S. cerevisiae deletion strains, locus YIL073C, strain SPO22, active compounds read low 1.03 | S. cerevisiae deletion strains, locus YIL125W, strain kgd1, active compounds read low 0.974 | S. cerevisiae deletion strains, locus YIR030C, strain dcg1, active compounds read low 0.982 | S. cerevisiae deletion strains, locus YJL095W, strain BCK1, active compounds read low 1.02 | S. cerevisiae deletion strains, locus YJL134W, strain LCB3, active compounds read low 0.98 | S. cerevisiae deletion strains, locus YJL168C, strain set2, active compounds read low 0.991 | S. cerevisiae deletion strains, locus YJL187C, strain SWE1 (second series), active compounds read low 1.03 | S. cerevisiae deletion strains, locus YJR043C, strain POL32, active compounds read low 0.935 | S. cerevisiae deletion strains, locus YKL009W, strain mrt4, active compounds read low 1.01 | S. cerevisiae deletion strains, locus YKL068W, active compounds read low 0.973 | S. cerevisiae deletion strains, locus YKL085W, strain MDH1 (second series), active compounds read low 0.976 | S. cerevisiae deletion strains, locus YKL085W, strain MDH1, active compounds read low 0.976 | S. cerevisiae deletion strains, locus YKL190W, strain CNB1, active compounds read low 0.991 | S. cerevisiae deletion strains, locus YKR001C, strain vps1, active compounds read low 0.968 | S. cerevisiae deletion strains, locus YLR039C, strain RIC1, active compounds read low 0.952 | S. cerevisiae deletion strains, locus YLR058C, strain SHM2, active compounds read low 0.999 | S. cerevisiae deletion strains, locus YLR102C, strain apc9, active compounds read low 0.981 | S. cerevisiae deletion strains, locus YLR268W, strain sec22, active compounds read low 0.99 | S. cerevisiae deletion strains, locus YLR330W, strain CHS5, active compounds read low 0.983 | S. cerevisiae deletion strains, locus YLR418C, strain cdc73, active compounds read low 0.964 | S. cerevisiae deletion strains, locus YML016C, strain PPZ1, active compounds read low 0.938 | S. cerevisiae deletion strains, locus YML032C, strain rad52, active compounds read low 0.993 | S. cerevisiae deletion strains, locus YML124C, strain tub3, active compounds read low 0.965 | S. cerevisiae deletion strains, locus YMR078C, strain ctf18, active compounds read low 0.956 | S. cerevisiae deletion strains, locus YMR223W, strain ubp8, active compounds read low 1.01 | S. cerevisiae deletion strains, locus YMR307W, strain GAS1, active compounds read low 1.15 | S. cerevisiae deletion strains, locus YNL067W, strain RPL9B, active compounds read low 1.01 | S. cerevisiae deletion strains, locus YNL233W, strain BNI4, active compounds read low 0.991 | S. cerevisiae deletion strains, locus YNL250W, strain rad50, active compounds read low 0.997 | S. cerevisiae deletion strains, locus YNL271C, strain bni1, active compounds read low 0.977 | S. cerevisiae deletion strains, locus YNL298W, strain CLA4, active compounds read low 1.01 | S. cerevisiae deletion strains, locus YNL307C, strain MCK1, active compounds read low 0.975 | S. cerevisiae deletion strains, locus YNR052C, strain pop2, active compounds read low 1.06 | S. cerevisiae deletion strains, locus YOL012C, strain htz1 0.862 | S. cerevisiae deletion strains, locus YOL147C, strain pex11, active compounds read low 0.96 | S. cerevisiae deletion strains, locus YOR061W, strain CKA2, active compounds read low 0.982 | S. cerevisiae deletion strains, locus YOR069W, strain VPS5, active compounds read low 0.989 | S. cerevisiae deletion strains, locus YOR136W, strain idh2, active compounds read low 1.01 | S. cerevisiae deletion strains, locus YOR144C, strain elg1, active compounds read low 0.984 | S. cerevisiae deletion strains, locus YOR184W, strain ser1, active compounds read low 0.901 | S. cerevisiae deletion strains, locus YOR316C, strain cot1, active compounds read low 0.985 | S. cerevisiae deletion strains, locus YPR119W, strain clb2, active compounds read low 0.982 | S. cerevisiae deletion strains, locus YPR141C, strain kar3, active compounds read low 0.962 | S. cerevisiae deletion strains, locus YPR163C, strain tif3, active compounds read low 0.993 | S. cerevisiae deletion strains, locus YPR167C, strain met16, active compounds read low 0.993 | S. cerevisiae deletion strains, strain wtn01, active compounds read low 0.947 | S. cerevisiae strains, strain wild type, active compounds read low 0.983
active: S. cerevisiae deletion strains, locus YDR101C, strain arx1, active compounds read low 0.891 | S. cerevisiae deletion strains, locus YLR371W, strain rom2, active compounds read low 0.808

— PubChem BioAssay AID1159580 (chemical genetic matrix, 2015)
